# Experimental data as given in PubChem BioAssay (NCI).
# This is part of a sample that, as a whole, favours compounds with a hit. Of some 79,000 tested, about 15% had one in any assay. Unmarked numbers belong to inactive results. Active and inactive are the calls of the source. Rule as the data show it: active = growth inhibition above about 70%; inactive = the rest.
# How the values were obtained:
# [1] = NCI Yeast Anticancer Drug Screen. Data for the rad52 strain (AID 147);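 also: 0% = growth of vehicle-treated control cultures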; settings: S. cerevisiae rad52 mutant growth inhibition, hits give high values
# Procedure, shortened: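 Growth of repair-deficient yeast cells was compared between compound-treated and vehicle-treated cultures to give percent inhibition.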
# [2] = NCI Yeast Anticancer Drug Screen. Data for the wt1 strain (AID 149);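 also: 0% = growth of vehicle-treated wt1 cultures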; settings: S. cerevisiae wt1 strain (SPY 50644) growth inhibition, hits give high values
# Procedure, shortened: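 Yeast wt1 strain exposed to compounds; growth inhibition measured relative to vehicle-treated controls.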
# [3] = NCI Yeast Anticancer Drug Screen. Data for the rad50EPP+ strain (AID 151);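 also: 0% = growth of vehicle-treated control cultures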; settings: S. cerevisiae rad50 mutant strain, hits give high values
# Procedure, shortened: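 Measured: growth inhibition of rad50EPP+ yeast. Reference: vehicle-treated controls. Screen uses strains with defined genetic alterations in DNA damage repair or cell cycle control.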
# [4] = NCI Yeast Anticancer Drug Screen. Data for the mgt1 strain (AID 153); settings: S. cerevisiae mgt1 mutant growth inhibition, hits give high values
# Procedure, shortened: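 Compounds were applied to mgt1 mutant yeast, and growth was then compared against vehicle-treated control cultures to give percent inhibition.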
# [5] = NCI Yeast Anticancer Drug Screen. Data for the rad50 strain (AID 155);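 also: 0% = growth of vehicle-only cultures of the same strain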; settings: S. cerevisiae rad50 strain growth inhibition, hits give high values
# Procedure, shortened: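 Yeast carrying a defined DNA repair defect were exposed to test compounds, and growth was compared with vehicle-treated controls to give percent inhibition.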
# [6] = NCI Yeast Anticancer Drug Screen. Data for the mec2-1 strain (AID 157); settings: S. cerevisiae mec2-1 strain, hits give high values
# Procedure, shortened: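 Compounds were applied to mec2-1 yeast cells. Their growth was then compared with that of vehicle-treated cultures to give growth inhibition.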
# [7] = NCI Yeast Anticancer Drug Screen. Data for the rad14 strain (AID 159);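 also: 0% = growth of vehicle-treated control cultures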; settings: S. cerevisiae rad14 strain growth inhibition, hits give high values
# Procedure, shortened: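 Yeast cells carrying a defined DNA-repair defect were exposed to compounds, and growth inhibition was calculated relative to vehicle-treated control cultures.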
# [8] = NCI Yeast Anticancer Drug Screen. Data for the CLN2oe strain (AID 163);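 also: 0% = growth of vehicle-only control cultures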; settings: S. cerevisiae CLN2oe strain, hits give high values
# Procedure, shortened: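 Cells of an engineered yeast line with disturbed cell-cycle regulation are treated with compound. Inhibition of growth is then calculated relative to the vehicle-treated reference.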
# [9] = NCI Yeast Anticancer Drug Screen. Data for the cln2 rad14 strain (AID 165);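 also: 0% = growth equal to vehicle treated cultures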; settings: S. cerevisiae cln2 rad14 strain, hits give high values
# Procedure, shortened: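 Strain: cln2 rad14 yeast, altered in cell cycle control and DNA damage repair. Read-out: growth inhibition vs vehicle.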
# [10] = NCI Yeast Anticancer Drug Screen. Data for the bub3 strain (AID 167); settings: S. cerevisiae bub3 mutant strain, hits give high values
# Procedure, shortened: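 Compounds were applied to a genetically altered yeast strain carrying a cell-cycle control defect. Growth inhibition was scored against vehicle-treated controls.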
# [11] = NCI Yeast Anticancer Drug Screen. Data for the wt2 strain (AID 169);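 also: 0% = growth of vehicle-treated yeast cultures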; settings: S. cerevisiae wt2 strain growth inhibition, hits give high values
# Procedure, shortened: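 Growth of compound-treated yeast is measured and expressed as inhibition relative to vehicle-only controls.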
# [12] = NCI Yeast Anticancer Drug Screen. Data for the mlh1 strain (AID 171);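 also: 0% = growth of vehicle-treated control cultures of the same strain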; settings: S. cerevisiae mlh1 strain growth inhibition, hits give high values
# Procedure, shortened: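 Test agents were incubated with yeast bearing a defined DNA damage repair or cell cycle control alteration; values are growth inhibition normalised to vehicle-treated cultures.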
# [13] = NCI Yeast Anticancer Drug Screen. Data for the mlh1 rad18 strain (AID 175); settings: S. cerevisiae mlh1 rad18 strain growth inhibition, hits give high values
# Procedure, shortened: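 A repair-deficient yeast strain is exposed to test compound, and growth is scored relative to vehicle-treated controls.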
# [14] = NCI Yeast Anticancer Drug Screen. Data for the rad18 strain (AID 177); settings: S. cerevisiae rad18 mutant growth inhibition, hits give high values
# Procedure, shortened: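 DNA-repair-defective yeast; compound treatment; growth inhibition scored against vehicle.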
# [15] = at 5.0 µM (retest, dose inferred, filed as 0.5)
# [16] = at 50.0 µM (retest, dose inferred, filed as 5.0)
smiles,measurement,setting,value
Cn1c2ccccc2c(=O)c2cc(NC(=O)CCCCC(=O)Nc3ccc4c(c3)c(=O)c3ccccc3n4C)ccc21,growth inhibition,[1]; at 1.2 µM,0%
same,growth inhibition,[1]; at 3.7 µM,6%
same,growth inhibition,[1]; at 11.0 µM,35%
same,growth inhibition,[1]; at 33.0 µM,76% (active)
same,growth inhibition,[1]; at 100.0 µM,87% (active)
same,growth inhibition,[2]; at 1.2 µM,4%
same,growth inhibition,[2]; at 3.7 µM,-4%
same,growth inhibition,[2]; at 11.0 µM,-1%
same,growth inhibition,[2]; at 33.0 µM,4%
same,growth inhibition,[2]; at 100.0 µM,20%
same,growth inhibition,[3]; at 1.2 µM,-1%
same,growth inhibition,[3]; at 3.7 µM,4%
same,growth inhibition,[3]; at 11.0 µM,14%
same,growth inhibition,[3]; at 33.0 µM,55%
same,growth inhibition,[3]; at 100.0 µM,80% (active)
same,growth inhibition,[4]; at 1.2 µM,1%
same,growth inhibition,[4]; at 3.7 µM,6%
same,growth inhibition,[4]; at 11.0 µM,-9%
same,growth inhibition,[4]; at 33.0 µM,-3%
same,growth inhibition,[4]; at 100.0 µM,46%
same,growth inhibition,[5]; at 1.2 µM,0%
same,growth inhibition,[5]; at 3.7 µM,11%
same,growth inhibition,[5]; [15],9%
same,growth inhibition,[5]; at 11.0 µM,41%
same,growth inhibition,[5]; at 33.0 µM,76% (active)
same,growth inhibition,[5]; [16],82% (active)
same,growth inhibition,[5]; at 50.0 µM,80.5% (active)
same,growth inhibition,[5]; at 100.0 µM,78% (active)
same,growth inhibition,[6]; at 1.2 µM,-5%
same,growth inhibition,[6]; at 3.7 µM,-2%
same,growth inhibition,[6]; [15],-7%
same,growth inhibition,[6]; at 11.0 µM,2%
same,growth inhibition,[6]; at 33.0 µM,13%
same,growth inhibition,[6]; [16],6%
same,growth inhibition,[6]; at 50.0 µM,12.4%
same,growth inhibition,[6]; at 100.0 µM,47%
same,growth inhibition,[7]; at 1.2 µM,-1%
same,growth inhibition,[7]; at 3.7 µM,3%
same,growth inhibition,[7]; at 11.0 µM,3%
same,growth inhibition,[7]; at 33.0 µM,17%
same,growth inhibition,[7]; at 100.0 µM,58%
same,growth inhibition,[8]; at 1.2 µM,-6%
same,growth inhibition,[8]; at 3.7 µM,-4%
same,growth inhibition,[8]; at 11.0 µM,-8%
same,growth inhibition,[8]; at 33.0 µM,3%
same,growth inhibition,[8]; at 100.0 µM,27%
same,growth inhibition,[9]; [15],-1%
same,growth inhibition,[9]; [16],5%
same,growth inhibition,[9]; at 50.0 µM,-12.1%
same,growth inhibition,[10]; at 1.2 µM,-4%
same,growth inhibition,[10]; at 3.7 µM,-5%
same,growth inhibition,[10]; [15],1%
same,growth inhibition,[10]; at 11.0 µM,-5%
same,growth inhibition,[10]; at 33.0 µM,-3%
same,growth inhibition,[10]; [16],10%
same,growth inhibition,[10]; at 50.0 µM,-22.2%
same,growth inhibition,[10]; at 100.0 µM,19%
same,growth inhibition,[11]; at 1.2 µM,-3%
same,growth inhibition,[11]; at 3.7 µM,-2%
same,growth inhibition,[11]; at 11.0 µM,-1%
same,growth inhibition,[11]; at 33.0 µM,10%
same,growth inhibition,[11]; at 100.0 µM,40%
same,growth inhibition,[12]; at 1.2 µM,0%
same,growth inhibition,[12]; at 3.7 µM,2%
same,growth inhibition,[12]; at 11.0 µM,3%
same,growth inhibition,[12]; at 33.0 µM,24%
same,growth inhibition,[12]; at 100.0 µM,66%
same,growth inhibition,[13]; [15],9%
same,growth inhibition,[13]; [16],9%
same,growth inhibition,[13]; at 50.0 µM,62.8%
same,growth inhibition,[14]; at 1.2 µM,1%
same,growth inhibition,[14]; at 3.7 µM,0%
same,growth inhibition,[14]; at 11.0 µM,3%
same,growth inhibition,[14]; at 33.0 µM,49%
same,growth inhibition,[14]; at 100.0 µM,79% (active)
CN1Cc2ccccc2/C=C\c2ccccc21,growth inhibition,[1]; at 1.2 µM,-3%
same,growth inhibition,[1]; at 3.7 µM,-4%
same,growth inhibition,[1]; at 11.0 µM,-1%
same,growth inhibition,[1]; at 33.0 µM,25%
same,growth inhibition,[1]; at 100.0 µM,39%
same,growth inhibition,[2]; at 1.2 µM,-3%
same,growth inhibition,[2]; at 3.7 µM,-2%
same,growth inhibition,[2]; at 11.0 µM,-3%
same,growth inhibition,[2]; at 33.0 µM,-4%
same,growth inhibition,[2]; at 100.0 µM,7%
same,growth inhibition,[3]; at 1.2 µM,0%
same,growth inhibition,[3]; at 3.7 µM,9%
same,growth inhibition,[3]; at 11.0 µM,23%
same,growth inhibition,[3]; at 33.0 µM,36%
same,growth inhibition,[3]; at 100.0 µM,71% (active)
same,growth inhibition,[4]; at 1.2 µM,0%
same,growth inhibition,[4]; at 3.7 µM,-3%
same,growth inhibition,[4]; at 11.0 µM,-1%
same,growth inhibition,[4]; at 33.0 µM,7%
same,growth inhibition,[4]; at 100.0 µM,22%
same,growth inhibition,[5]; at 1.2 µM,-6%
same,growth inhibition,[5]; at 3.7 µM,-10%
same,growth inhibition,[5]; [15],-123%
same,growth inhibition,[5]; at 11.0 µM,-1%
same,growth inhibition,[5]; at 33.0 µM,49%
same,growth inhibition,[5]; [16],92% (active)
same,growth inhibition,[5]; at 50.0 µM,24.8%
same,growth inhibition,[5]; at 100.0 µM,64%
same,growth inhibition,[6]; at 1.2 µM,1%
same,growth inhibition,[6]; at 3.7 µM,2%
